HP1b chromo inh = HTS for Inhibitors of HP1-beta Chromodomain Interactions with Methylated Histone Tails. AlphaScreen HP1-beta / biotin-H3K9me3 peptide binding. hit rate 0.56% among 390,000. Chromobox protein homolog 1 (Homo sapiens), P83916. AID 540317, 2011. Potency, µM (highest dose often 114 µM), for the others: at the highest dose activity change, negative = inhibition, most hits filed as inhibitors; further: nearly all actives have a fitted effect of over 70% in size
Target sequence (P83916 whole entry, looked up): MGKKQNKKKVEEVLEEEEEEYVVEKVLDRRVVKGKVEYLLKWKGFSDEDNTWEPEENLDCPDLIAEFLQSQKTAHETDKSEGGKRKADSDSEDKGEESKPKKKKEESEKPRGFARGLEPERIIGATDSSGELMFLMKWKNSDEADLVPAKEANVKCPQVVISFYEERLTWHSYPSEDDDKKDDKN
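AlphaScreen: HP1-beta (50 nM) preformed 30 min with biotin-H3(1-18)K9me3 peptide (50 nM) in PBS pH 7.4, 0.01% Tween-20. Compound added for 30 min at RT, then streptavidin donor/nickel chelate acceptor beads (10 ug/mL) for 30 min.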
BAZ2B block = qHTS Assay for Inhibitors of BAZ2B; hit rate 4.4% among 360,000; Potency, µM (titrated, usually from 114 µM), for inactives: top-dose activity change, negative = inhibition, usual class: inhibitors; AID 504333, 2011; Bromodomain adjacent to zinc finger domain protein 2B (Homo sapiens), Q9UIF8; AlphaScreen BAZ2B-H3K14Ac peptide displacement; further: on the % scale 0 is the no-effect control and ±100 the full control effect; nearly all actives have a fitted effect of over 60% in size
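AlphaScreen displacement of biotin-H3(5-23)K14Ac peptide (50 nM final) from BAZ2B (50 nM final) in PBS pH 7.4, 0.01% Tween-20; complex preformed 30 min RT, then compounds (top 110 uM) 30 min RT, beads 20 min dark.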
JMJD2A Tudor inh = qHTS Assay for Inhibitors of JMJD2A-Tudor Domain; Lysine-specific demethylase 4A (Homo sapiens), O75164; AlphaScreen JMJD2A-Tudor / H3K4me3 peptide binding; Potency, µM (top dose mostly 114 µM), for the others: at the top dose activity change, negative = inhibition, most hits filed as inhibitors; hit rate 4.4% among 390,000; AID 504339, 2011; further: on the % scale 0 is the no-effect control and ±100 the full control effect; nearly all actives have a fitted effect of over 50% in size
PLK1 PBD inh = qHTS for Inhibitors of PLK1-PDB (polo-like kinase 1 - polo-box domain): Primary Screen; Plk1 PBD binding of FITC phosphopeptide, fluorescence polarization; Serine/threonine-protein kinase PLK1 (Homo sapiens), P53350; hit rate 2.8% among 360,000; Potency, µM, inactives show max response, negative = inhibition, most hits filed as inhibitors; AID 720504, 2013; further: series mostly up to about 57 µM; on the % scale 0 is the no-effect control and ±100 the full control effect; nearly all actives have a fitted effect of over 65% in size
G9a block = qHTS Assay for Inhibitors of Histone Lysine Methyltransferase G9a. Potency, µM (doses to about 102 µM), for the others: top-dose activity, negative = inhibition, most hits filed as inhibitors. Histone-lysine N-methyltransferase EHMT2 (Homo sapiens), Q96KQ7. hit rate 8.8% among 350,000. G9a H3K9 monomethylation, AlphaScreen, 2 h; further: on the % scale 0 is the no-effect control and ±100 the full control effect; nearly all actives have a fitted effect of over 75% in size
Target sequence (Q96KQ7 913-1193 limits assumed): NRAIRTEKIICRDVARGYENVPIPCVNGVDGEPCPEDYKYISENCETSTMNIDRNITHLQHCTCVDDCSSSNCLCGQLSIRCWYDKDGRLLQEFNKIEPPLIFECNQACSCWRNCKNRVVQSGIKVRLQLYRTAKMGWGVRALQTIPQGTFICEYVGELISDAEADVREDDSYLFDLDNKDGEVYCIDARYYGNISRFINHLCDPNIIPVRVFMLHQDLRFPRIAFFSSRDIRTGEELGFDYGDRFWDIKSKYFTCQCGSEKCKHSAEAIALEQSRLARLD
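Compounds were preincubated with 20 nM G9a for 15 min, after which biotinylated H3K9 peptide (500 nM) and SAM (20 uM) started a 2 h room-temperature reaction. Monomethylated product was quantified by antibody-based AlphaScreen chemiluminescence.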
12-LOX inh = Primary qHTS assay for inhibitors of human arachidonate 12S-lipoxygenase (ALOX12): Round 2; Polyunsaturated fatty acid lipoxygenase ALOX12 (Homo sapiens), P18054; purified 12hLO, xylenol orange hydroperoxide absorbance; Potency, µM (highest dose often 108 µM), inactives show at the highest dose activity change, negative = inhibition, actives largely listed as inhibitors; hit rate 1.1% among 580,000; AID 1671190, 2021; further: on the % scale 0 is the no-effect control and ±100 the full control effect
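Purified human 12hLO (150 nM final) in 25 mM Hepes, 0.01% Triton X-100, pH 7.0 was preincubated 15 min at room temperature with compound. Then 40 uM arachidonic acid was added, 30 min. Hydroperoxide was read by Fe-XO absorbance ratio 573/405 nm.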
The depositor's hits bear a star; ? = inconclusive; · = no result given; [ ] = another dose, or the depositor's remark. Shown are actives, neighbours in structure and some others; about 9% of the full set was active somewhere. The call rests on the fitted dose curve; in most records, active means well fitted curve in the direction sought with a large enough effect; inconclusive means small, poorly fitted or top-dose-only effect, or another doubt; inactive means no such curve, though single readings can be large; an effect the other way counts as inactive or inconclusive. Potency means the concentration at half of the fitted maximal effect.

SMILES | HP1b chromo inh | BAZ2B block | JMJD2A Tudor inh | PLK1 PBD inh | G9a block | 12-LOX inh
COc1cc(C)ccc1OCCOc1c(Cl)cc(Cl)cc1Cl | 208% | 167% | 96% | -4% | 229% | 0%
COC(=O)c1c(NC(=O)Nc2ccc(Cl)cc2)sc(C)c1C | 14% | -1% | -13% | 0% | 5%[59 µM] | 4%
Cc1nc2c(-c3ccccc3)c(C)nn2c(C)c1CCC(=O)N1CCN(c2ccccc2)CC1 | 21% | -18% | -26% | · | 9%[59 µM] | -19%
COc1ccc(CNc2ccc3cc(S(=O)(=O)N4CCCCC4)ccc3n2)cc1 | 30% | -20% | 3% | · | 11µM* | ?
Cc1cc(NC(=O)c2ccc([N+](=O)[O-])o2)ccc1NC(=O)c1ccco1 | 17% | ? | -23% | -18% | 79µM* | -13%
CC(C)c1nc2ccccc2n1CC(O)COC1CCCCC1 (centres undefined) | 27% | -10% | 2% | 4% | 7% | 11%
CCCCNS(=O)(=O)c1ccc2nc(SCC(=O)c3ccccc3OC)[nH]c2c1 | 28% | 0% | -16% | -1% | 35µM* | -12%
CCOc1cc2nc(-c3ccc(OC)c(OC)c3)nc(N3CCOCC3)c2cc1OC | 8% | 56µM* | -26% | -3% | -7%[2.33 µM] | -7%
CCNc1c(NC(=O)Nc2ccccc2)c(=O)oc2ccccc12 | · | · | · | · | · | -14%
Cc1ccc(CNC(=O)C(C)C2CCOCC2)o1 (centres undefined) | · | · | · | · | · | 15%
CC1(C)CC(=O)C2=C(C1)OC(N)=C(C#N)C21CCN(C(=O)OCc2ccccc2)CC1 | 4% | 11% | -23% | 0% | -33%[2.33 µM] | 9%
COc1cccc(C2/C(=C(\O)c3ccc4c(c3)OCCO4)C(=O)C(=O)N2CCCn2ccnc2)c1 (centres undefined) | 20% | 56µM* | 63µM* | 27µM* | ? | 0%
Cc1ccc2c(=O)cc(C(=O)N(Cc3ccc(N(C)C)cc3)C3CCS(=O)(=O)C3)oc2c1 (centres undefined) | 27% | ? | -30% | · | ? | -4%
CCN(CC)CCCNC(=O)c1ccc2c(c1)NC(=O)C(CS(=O)(=O)Cc1ccc(F)cc1Cl)N2 (centres undefined) | 11% | -10% | -18% | · | 10µM* | 95%
c1ccc(Nc2nc(CSc3ncn[nH]3)cs2)cc1 | 14% | -28% | 3%[57.1 µM] | -14% | 22µM* | -4%
Cc1ccc(-c2csc3nc(-c4ccncc4)[nH]c(=O)c23)cc1 | 17% | -2% | -20%[11.4 µM] | 17µM* | ? | 15%
CCOC(=O)Cc1csc(NC(=O)c2sc3nc4ccc(CC)cc4cc3c2N)n1 | 19% | -2% | -30% | -8% | -44% | -18%[57.4 µM]
COc1ccc(N=c2scc(-c3ccc(OC)cc3)n2CCO)cc1 | ? | 32µM* | ? | -14% | ? | ?
COc1ccc(/C=N/NS(=O)(=O)c2ccc(C)cc2)cc1OC(=O)c1ccc(C)cc1 | -6% | -2% | -28% | 0% | ? | -45%
CC(C)(C)c1ccc(-c2cc(=O)c3cc(NC(=O)c4ccncc4)ccc3o2)cc1 | · | · | · | · | · | 20%
C=CCC(C)(NCc1ccccc1)c1ccco1 (centres undefined) | ? | 50µM* | 2µM* | -3% | 13µM* | -14%
C=C[C@@H]1[C@@H](C)[C@H](C)C(=O)C([C@H](O)C(C)C)[C@@H]1C (some centres undefined) | 38% | · | -14% | · | · | ·
CCN(Cc1cn2cccnc2n1)C1CCCCC1 | 30% | -22% | 0% | -3% | 3% | -13%
Cc1cccc(N2CCN(C(=O)CCS(=O)(=O)c3ccc4c(c3)NC(=O)CO4)CC2)c1C | -7% | -25% | ? | 12µM* | -9% | 4%
CCc1ccccc1NC(=S)NCc1ccc2c(c1)OCO2 | 8% | -10% | -13% | -8% | 44%[12.7 µM] | ?
SMILES | HP1b chromo inh | BAZ2B block | JMJD2A Tudor inh | PLK1 PBD inh | G9a block | 12-LOX inh
CCC(Oc1ccccc1)C(=O)NC1CCCCCC1 (centres undefined) | 61% | 7% | -5% | -14% | 4% | -8%
O=C(CSc1ccc2c(c1)OCCCO2)Nc1cccc2ccccc12 | · | · | · | · | · | 16µM*
CCCCc1c(O)nc(SCC(=O)O)[nH]c1=O | 53% | -4% | 3% | -13% | ? | 17%
COc1cccc(C(=O)/C(C#N)=C\c2ccc(F)c(Br)c2)c1 | · | · | · | · | · | 18µM*
O=C(CC1CCOCC1)Nc1ccc(Cl)c(Cl)c1 | 26% | -15% | 0% | ? | 40µM* | ?
CCCCN(C(=O)C1CC(=O)N(CCc2ccc(OC)c(OC)c2)C1)c1c(N)n(CCCC)c(=O)[nH]c1=O (centres undefined) | 18% | -23% | -4% | -15% | 16µM* | -18%
CN(C)S(=O)(=O)c1ccc(N2CCOCC2)c(C(=O)O)c1 | 42% | -7% | -19% | -2% | -8% | 0%
C=CCOc1c(Br)cc(/C=N/O)cc1OCC | 9% | 0% | -6%[57.1 µM] | 30µM* | 32%[59 µM] | 17%
CC1=NN(C(=O)c2c(Br)cnn2C)C(O)(C(F)(F)F)C1 (centres undefined) | -11% | 23% | -23%[11.4 µM] | 11µM* | · | 6%
Cn1cc(-c2cnc3[nH]cc(CC(=O)NCC4CCOCC4)c3c2)cn1 | · | · | · | · | · | -1%[176 µM]
CC(=NNC(=S)N1CCCC1)c1ccccn1 | · | · | · | 24µM* | · | 18µM*
O=C(Nc1ccc(N2CCOCC2)cc1)c1cc2ccccc2o1 | 15% | -37% | -20% | -3% | -22%[12.7 µM] | 322%
COc1cccc(C2CC(=O)Nc3c2c(=O)[nH]c2ncnn32)c1 (centres undefined) | 25% | -4% | 35µM* | 1% | 1% | ?
Cc1[nH]c(=S)[nH]c(=O)c1Cc1ccc(OCC(C)C)cc1 | 36% | 3% | -9% | -10% | 16%[0.501 µM] | 0%
O=C(c1ccc2[nH]ccc2c1)N1CCOc2ccc(CN3CCN(c4ccccn4)CC3)cc2C1 | · | · | · | · | · | -1%
Cn1cc(C=C2C(=O)CC(C)(C)CC2=O)c2ccccc21 | -15% | ? | ? | 27µM* | 45µM* | -16%
Cc1ccc(-n2nc3ccc(NC(=O)/C=C/c4ccco4)cc3n2)cc1 | -15% | ? | ? | -24% | ? | ?
Cc1ccccc1NC(=S)NC(=O)c1cc(-c2ccccc2)nc2ccccc12 | -24% | -37% | ? | 30µM* | · | ?
CC(=O)NCc1ccc(C(=O)CCl)cc1 | 74% | · | -5% | 4.2µM* | ? | -6%
CCCn1nc(C(=O)Nc2ccc3nc(N4CCOCC4)sc3c2)ccc1=O | 11% | -7% | -14% | -3% | 50µM* | 1%
